# PMC7862700, “An all-to-all approach to the identification of sequence-specific readers for epigenetic DNA modifications on cytosine”
# How the values were obtained:
# Test in all cases: DAPPL (digital affinity profiling via proximity ligation, sequencing); 10 mM Tris-HCl pH 7.5, 50 mM NaCl, 1 mM DTT, 4% glycerol, room temperature, 30 min; GST-TFs on glutathione beads, 16-mer random dsDNA library, 0.1% formaldehyde crosslink after washing; high values mean tight binding
# Settings in all cases: protein: recombinant; tags: N-terminal GST; dsDNA, one strand shown
# FLI1 = target: T1, FLI1 (Homo sapiens, UniProt Q01543 1-452)
# T1 sequence: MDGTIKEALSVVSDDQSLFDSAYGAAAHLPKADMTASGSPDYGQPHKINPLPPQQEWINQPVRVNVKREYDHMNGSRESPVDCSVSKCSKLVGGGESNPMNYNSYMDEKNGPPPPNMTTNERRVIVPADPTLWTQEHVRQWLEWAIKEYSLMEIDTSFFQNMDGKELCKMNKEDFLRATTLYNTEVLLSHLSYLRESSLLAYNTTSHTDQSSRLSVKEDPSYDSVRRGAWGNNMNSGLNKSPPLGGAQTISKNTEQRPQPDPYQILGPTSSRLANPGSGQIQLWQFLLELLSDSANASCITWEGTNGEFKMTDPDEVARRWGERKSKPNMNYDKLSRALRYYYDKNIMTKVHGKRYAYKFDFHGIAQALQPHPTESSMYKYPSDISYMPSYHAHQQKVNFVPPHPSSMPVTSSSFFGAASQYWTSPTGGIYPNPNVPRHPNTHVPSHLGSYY
# How it was run: (§1)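 Binding signal is defined as a hexamer's read frequency for one factor over its frequency for the tag-only sample. To obtain reads, GST-fused human transcription factors were expressed in yeast, captured on glutathione beads, barcoded with DNA and pooled with that sample. Pools met 200 nmole of a 16-mer random double-stranded DNA library in Tris/NaCl/DTT/glycerol buffer for 30 min at room temperature before washing, 0.1% formaldehyde crosslinking, proximity ligation (BsaI/T4 ligase, 1 h, 37 °C), PCR and Illumina NextSeq500 sequencing.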
# ELK1 = target: T2, ELK1 (Homo sapiens, UniProt P19419 1-428)
# T2 sequence: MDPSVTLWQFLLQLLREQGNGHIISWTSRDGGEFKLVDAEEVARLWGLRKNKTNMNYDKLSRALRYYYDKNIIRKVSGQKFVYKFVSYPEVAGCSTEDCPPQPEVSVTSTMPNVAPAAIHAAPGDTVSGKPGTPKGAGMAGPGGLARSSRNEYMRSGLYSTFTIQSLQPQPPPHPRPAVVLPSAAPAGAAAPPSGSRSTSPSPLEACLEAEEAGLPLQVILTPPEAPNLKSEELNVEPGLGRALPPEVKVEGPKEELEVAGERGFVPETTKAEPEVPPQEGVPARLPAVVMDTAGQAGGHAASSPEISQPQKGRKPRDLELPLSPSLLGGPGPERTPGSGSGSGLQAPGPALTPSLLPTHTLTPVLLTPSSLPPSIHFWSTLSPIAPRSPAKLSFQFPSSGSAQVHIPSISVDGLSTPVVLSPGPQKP
# How it was run: as §1
# GABPA = target: T3, GABPA (Homo sapiens, UniProt Q06546 1-454)
# T3 sequence: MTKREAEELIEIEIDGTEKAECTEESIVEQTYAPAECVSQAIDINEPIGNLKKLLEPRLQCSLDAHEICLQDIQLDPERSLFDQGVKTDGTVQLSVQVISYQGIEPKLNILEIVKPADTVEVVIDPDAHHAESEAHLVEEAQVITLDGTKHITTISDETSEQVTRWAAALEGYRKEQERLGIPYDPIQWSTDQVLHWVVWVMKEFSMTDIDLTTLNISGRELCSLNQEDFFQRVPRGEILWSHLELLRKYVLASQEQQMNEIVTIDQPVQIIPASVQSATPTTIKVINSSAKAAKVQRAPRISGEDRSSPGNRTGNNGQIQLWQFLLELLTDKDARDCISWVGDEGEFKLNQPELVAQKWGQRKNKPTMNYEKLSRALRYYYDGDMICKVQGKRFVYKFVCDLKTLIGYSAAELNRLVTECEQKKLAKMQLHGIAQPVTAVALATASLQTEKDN
# How it was run: as §1
# ERG = target: T4, ERG (Homo sapiens, UniProt P11308 1-479)
# T4 sequence: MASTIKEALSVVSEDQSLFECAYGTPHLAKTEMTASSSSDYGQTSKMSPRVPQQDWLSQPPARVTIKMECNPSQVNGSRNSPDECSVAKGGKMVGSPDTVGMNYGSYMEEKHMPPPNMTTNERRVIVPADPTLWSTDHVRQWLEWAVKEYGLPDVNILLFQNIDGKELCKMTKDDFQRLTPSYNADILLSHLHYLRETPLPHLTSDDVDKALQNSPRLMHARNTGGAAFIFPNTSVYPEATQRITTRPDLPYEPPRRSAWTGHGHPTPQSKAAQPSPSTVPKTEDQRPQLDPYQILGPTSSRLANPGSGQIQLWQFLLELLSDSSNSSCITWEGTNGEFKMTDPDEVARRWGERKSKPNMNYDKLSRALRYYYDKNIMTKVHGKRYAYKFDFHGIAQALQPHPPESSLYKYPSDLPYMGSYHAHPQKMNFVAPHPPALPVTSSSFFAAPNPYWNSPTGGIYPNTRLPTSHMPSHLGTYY
# How it was run: as §1
# ELF1 = ELF1 (Homo sapiens, UniProt P32519 1-619)
# Sequence of ELF1 (P32519 whole entry): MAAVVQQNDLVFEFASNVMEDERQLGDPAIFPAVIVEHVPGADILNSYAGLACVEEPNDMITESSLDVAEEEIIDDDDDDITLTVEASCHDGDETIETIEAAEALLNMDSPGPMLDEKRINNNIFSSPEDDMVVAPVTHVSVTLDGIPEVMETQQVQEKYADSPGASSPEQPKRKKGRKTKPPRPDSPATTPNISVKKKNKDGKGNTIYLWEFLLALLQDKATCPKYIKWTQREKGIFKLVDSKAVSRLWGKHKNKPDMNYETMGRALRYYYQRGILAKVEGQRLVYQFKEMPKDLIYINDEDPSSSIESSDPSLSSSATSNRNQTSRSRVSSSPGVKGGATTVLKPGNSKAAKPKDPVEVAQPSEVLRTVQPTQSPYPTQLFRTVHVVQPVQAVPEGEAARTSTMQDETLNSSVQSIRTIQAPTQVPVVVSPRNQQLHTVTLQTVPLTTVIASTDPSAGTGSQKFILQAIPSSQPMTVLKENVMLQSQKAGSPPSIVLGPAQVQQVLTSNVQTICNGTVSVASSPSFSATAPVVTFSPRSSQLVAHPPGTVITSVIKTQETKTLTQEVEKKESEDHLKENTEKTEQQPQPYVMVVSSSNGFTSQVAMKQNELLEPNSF
# How it was run: as §1
# EHF = target: T5, EHF (Homo sapiens, UniProt Q9NZC4 1-300)
# T5 sequence: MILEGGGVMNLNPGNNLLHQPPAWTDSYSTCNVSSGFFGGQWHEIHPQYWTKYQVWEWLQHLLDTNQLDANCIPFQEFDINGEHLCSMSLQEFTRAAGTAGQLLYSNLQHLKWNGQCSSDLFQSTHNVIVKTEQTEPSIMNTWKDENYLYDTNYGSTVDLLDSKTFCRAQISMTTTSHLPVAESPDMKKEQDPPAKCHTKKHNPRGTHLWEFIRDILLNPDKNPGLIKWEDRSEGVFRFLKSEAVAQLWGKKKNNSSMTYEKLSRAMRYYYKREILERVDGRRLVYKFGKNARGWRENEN
# How it was run: as §1
# SPI1 = SPI1 (Homo sapiens, UniProt P17947 1-270)
# How it was run: as §1
# SPIB = SPIB (Homo sapiens, UniProt Q01892 1-262)
# Sequence of SPIB (Q01892 whole entry): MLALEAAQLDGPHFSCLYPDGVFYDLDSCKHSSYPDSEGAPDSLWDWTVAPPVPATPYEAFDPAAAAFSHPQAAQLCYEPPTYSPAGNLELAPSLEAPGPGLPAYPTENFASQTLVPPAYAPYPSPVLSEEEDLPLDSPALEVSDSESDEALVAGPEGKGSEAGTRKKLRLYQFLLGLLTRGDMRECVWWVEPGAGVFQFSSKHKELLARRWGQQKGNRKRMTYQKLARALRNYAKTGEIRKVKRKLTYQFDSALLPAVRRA
# How it was run: as §1
# ELK3 = target: T6, ELK3 (Homo sapiens, UniProt P41970 1-407)
# T6 sequence: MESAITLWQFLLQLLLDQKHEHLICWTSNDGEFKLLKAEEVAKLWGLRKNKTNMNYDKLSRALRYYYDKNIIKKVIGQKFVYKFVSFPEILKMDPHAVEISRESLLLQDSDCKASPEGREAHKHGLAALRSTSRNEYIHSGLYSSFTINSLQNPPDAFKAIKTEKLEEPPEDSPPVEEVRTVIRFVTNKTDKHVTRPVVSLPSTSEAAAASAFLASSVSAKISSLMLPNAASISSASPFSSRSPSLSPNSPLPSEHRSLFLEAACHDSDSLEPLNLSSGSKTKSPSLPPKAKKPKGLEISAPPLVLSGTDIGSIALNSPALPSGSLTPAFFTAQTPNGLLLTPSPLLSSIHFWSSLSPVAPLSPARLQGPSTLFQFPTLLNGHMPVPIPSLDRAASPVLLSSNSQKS
# How it was run: as §1
# FEV = target: T7, FEV (Homo sapiens, UniProt Q99581 1-238)
# T7 sequence: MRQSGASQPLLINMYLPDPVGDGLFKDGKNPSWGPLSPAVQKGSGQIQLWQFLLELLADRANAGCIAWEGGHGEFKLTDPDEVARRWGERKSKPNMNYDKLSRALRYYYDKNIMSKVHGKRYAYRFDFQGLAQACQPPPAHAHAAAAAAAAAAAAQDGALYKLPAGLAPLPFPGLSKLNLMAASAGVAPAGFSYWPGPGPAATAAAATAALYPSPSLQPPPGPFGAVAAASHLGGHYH
# How it was run: as §1
# ETV5 = ETV5 (Homo sapiens, UniProt P41161 1-510)
# Sequence of ETV5 (P41161 whole entry): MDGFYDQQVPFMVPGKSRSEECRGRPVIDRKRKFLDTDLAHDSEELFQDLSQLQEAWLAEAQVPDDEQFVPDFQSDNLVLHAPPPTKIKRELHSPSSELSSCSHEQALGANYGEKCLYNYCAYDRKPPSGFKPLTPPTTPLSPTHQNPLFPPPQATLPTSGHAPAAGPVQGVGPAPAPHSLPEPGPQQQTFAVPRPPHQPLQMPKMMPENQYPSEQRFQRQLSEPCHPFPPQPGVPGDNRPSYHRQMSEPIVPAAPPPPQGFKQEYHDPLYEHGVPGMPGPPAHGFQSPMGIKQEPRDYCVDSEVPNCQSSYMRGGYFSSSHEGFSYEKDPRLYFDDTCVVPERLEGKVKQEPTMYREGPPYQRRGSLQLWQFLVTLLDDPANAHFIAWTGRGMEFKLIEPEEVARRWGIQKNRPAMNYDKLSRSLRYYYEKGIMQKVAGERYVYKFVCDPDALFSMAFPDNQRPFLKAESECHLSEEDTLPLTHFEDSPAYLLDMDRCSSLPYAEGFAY
# How it was run: as §1
# SPIC = target: T8, SPIC (Homo sapiens, UniProt Q8N5J4 1-248)
# T8 sequence: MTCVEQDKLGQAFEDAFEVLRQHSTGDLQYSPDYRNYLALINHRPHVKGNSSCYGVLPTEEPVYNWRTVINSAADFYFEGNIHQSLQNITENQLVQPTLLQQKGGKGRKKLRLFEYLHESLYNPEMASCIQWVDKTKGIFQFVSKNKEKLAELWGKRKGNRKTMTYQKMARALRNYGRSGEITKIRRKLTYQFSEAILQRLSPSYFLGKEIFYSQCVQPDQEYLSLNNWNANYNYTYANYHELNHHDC
# How it was run: as §1
# ELF4 = ELF4 (Homo sapiens, UniProt Q99607 1-663)
# Sequence of ELF4 (Q99607 whole entry): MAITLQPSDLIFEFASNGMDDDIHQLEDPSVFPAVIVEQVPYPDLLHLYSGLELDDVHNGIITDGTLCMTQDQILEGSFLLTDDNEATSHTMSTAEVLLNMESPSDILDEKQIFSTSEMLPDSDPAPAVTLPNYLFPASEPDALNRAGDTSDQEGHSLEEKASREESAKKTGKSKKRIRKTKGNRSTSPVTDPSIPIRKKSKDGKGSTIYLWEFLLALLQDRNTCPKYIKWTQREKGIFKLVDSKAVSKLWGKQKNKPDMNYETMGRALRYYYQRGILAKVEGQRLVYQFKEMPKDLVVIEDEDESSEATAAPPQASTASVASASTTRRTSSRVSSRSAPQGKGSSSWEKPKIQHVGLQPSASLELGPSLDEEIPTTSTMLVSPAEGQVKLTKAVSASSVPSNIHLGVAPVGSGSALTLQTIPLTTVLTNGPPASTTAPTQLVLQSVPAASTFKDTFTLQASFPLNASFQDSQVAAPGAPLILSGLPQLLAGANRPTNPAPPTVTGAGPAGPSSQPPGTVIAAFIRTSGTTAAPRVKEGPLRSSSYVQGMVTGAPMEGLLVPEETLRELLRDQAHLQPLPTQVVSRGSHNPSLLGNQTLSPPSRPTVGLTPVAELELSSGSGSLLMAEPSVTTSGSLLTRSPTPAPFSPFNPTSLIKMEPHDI
# How it was run: as §1
# ETV1 = ETV1 (Homo sapiens, UniProt P50549 1-477)
# Sequence of ETV1 (P50549 whole entry): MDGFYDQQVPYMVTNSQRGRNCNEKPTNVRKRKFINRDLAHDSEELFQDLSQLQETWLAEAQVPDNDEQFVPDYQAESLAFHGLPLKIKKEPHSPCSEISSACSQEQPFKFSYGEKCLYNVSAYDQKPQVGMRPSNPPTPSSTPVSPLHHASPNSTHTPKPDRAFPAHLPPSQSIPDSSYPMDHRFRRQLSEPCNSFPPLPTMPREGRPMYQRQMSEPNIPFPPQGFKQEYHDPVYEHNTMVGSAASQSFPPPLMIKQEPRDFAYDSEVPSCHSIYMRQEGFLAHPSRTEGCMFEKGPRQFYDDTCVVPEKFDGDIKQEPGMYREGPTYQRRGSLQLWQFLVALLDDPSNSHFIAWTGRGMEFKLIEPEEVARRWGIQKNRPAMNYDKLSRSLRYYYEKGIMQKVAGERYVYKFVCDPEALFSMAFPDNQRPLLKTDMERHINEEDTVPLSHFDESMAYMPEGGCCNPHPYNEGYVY
# How it was run: as §1
# ERF = target: T9, ERF (Homo sapiens, UniProt P50548 1-548)
# T9 sequence: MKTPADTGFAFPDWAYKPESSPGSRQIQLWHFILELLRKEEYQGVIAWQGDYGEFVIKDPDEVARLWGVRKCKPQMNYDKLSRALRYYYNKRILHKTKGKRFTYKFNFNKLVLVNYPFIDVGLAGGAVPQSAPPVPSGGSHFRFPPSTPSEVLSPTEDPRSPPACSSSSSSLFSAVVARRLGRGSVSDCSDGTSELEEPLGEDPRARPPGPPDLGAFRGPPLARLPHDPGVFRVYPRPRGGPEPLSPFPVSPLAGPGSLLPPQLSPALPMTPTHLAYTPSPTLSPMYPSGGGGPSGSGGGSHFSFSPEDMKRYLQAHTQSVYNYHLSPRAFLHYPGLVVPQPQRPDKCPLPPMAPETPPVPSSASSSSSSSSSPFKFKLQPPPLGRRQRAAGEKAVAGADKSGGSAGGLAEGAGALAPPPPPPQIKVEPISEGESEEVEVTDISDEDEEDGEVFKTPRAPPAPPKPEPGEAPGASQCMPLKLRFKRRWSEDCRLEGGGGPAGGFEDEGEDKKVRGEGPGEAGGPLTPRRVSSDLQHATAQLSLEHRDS
# How it was run: as §1
# ETV3L = target: T10, ETV3L (Homo sapiens, UniProt Q6ZN32 1-361)
# T10 sequence: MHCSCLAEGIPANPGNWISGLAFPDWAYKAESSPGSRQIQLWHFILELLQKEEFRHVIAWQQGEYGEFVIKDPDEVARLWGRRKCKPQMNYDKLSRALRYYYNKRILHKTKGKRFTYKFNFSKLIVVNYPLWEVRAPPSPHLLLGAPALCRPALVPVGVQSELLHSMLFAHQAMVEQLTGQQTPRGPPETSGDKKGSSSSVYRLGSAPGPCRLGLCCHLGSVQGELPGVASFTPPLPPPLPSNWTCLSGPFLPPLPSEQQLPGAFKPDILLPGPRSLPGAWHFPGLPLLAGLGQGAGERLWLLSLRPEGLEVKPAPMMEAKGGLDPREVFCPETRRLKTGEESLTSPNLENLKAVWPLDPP
# How it was run: as §1
# ETS2 = target: T11, ETS2 (Homo sapiens, UniProt P15036 1-469)
# T11 sequence: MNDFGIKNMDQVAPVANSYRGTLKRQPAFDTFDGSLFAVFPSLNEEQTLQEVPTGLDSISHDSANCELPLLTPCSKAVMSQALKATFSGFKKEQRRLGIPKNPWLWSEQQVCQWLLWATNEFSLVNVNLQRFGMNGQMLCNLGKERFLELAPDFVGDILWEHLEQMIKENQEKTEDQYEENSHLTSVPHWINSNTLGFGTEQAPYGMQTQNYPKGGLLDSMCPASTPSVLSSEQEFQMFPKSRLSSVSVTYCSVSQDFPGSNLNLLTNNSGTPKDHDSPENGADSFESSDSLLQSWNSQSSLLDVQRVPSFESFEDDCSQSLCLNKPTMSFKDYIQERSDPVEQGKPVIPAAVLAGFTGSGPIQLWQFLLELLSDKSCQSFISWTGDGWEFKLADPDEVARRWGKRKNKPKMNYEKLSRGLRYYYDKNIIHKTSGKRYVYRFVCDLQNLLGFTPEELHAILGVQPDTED
# How it was run: as §1
# ETV3 = target: T12, ETV3 (Homo sapiens, UniProt P41162-2 1-143)
# T12 sequence: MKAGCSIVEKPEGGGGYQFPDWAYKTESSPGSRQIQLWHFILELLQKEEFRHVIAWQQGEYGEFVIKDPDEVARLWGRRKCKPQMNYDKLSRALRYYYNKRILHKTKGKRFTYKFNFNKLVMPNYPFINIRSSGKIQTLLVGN
# How it was run: as §1
# ETV6 = ETV6 (Homo sapiens, UniProt P41212 1-452)
# Sequence of ETV6 (P41212 whole entry): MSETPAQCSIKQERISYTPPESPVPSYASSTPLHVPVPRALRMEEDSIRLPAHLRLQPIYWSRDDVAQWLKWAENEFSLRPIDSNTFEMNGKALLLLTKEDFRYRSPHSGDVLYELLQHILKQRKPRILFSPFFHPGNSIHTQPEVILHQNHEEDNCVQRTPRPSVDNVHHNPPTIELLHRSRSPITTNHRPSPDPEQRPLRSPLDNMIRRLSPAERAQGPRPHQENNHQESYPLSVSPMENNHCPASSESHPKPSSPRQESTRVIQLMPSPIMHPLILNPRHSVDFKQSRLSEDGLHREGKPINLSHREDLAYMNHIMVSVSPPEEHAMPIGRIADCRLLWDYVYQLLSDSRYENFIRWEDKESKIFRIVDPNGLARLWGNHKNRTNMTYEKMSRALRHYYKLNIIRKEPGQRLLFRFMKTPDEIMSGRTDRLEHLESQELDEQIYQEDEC
# How it was run: as §1
sequence,measurement,setting,value
GGAAGA,binding signal,FLI1,"1.06 fold enrichment (6-mer frequency, TF over GST control)"
same,binding signal,ELK1,"1.16 fold enrichment (6-mer frequency, TF over GST control)"
same,binding signal,GABPA,"1.11 fold enrichment (6-mer frequency, TF over GST control)"
same,binding signal,ERG,"1.2 fold enrichment (6-mer frequency, TF over GST control)"
same,binding signal,ELF1,"1.02 fold enrichment (6-mer frequency, TF over GST control)"
same,binding signal,EHF,"1.3 fold enrichment (6-mer frequency, TF over GST control)"
same,binding signal,SPI1,"1.17 fold enrichment (6-mer frequency, TF over GST control)"
same,binding signal,SPIB,"1.19 fold enrichment (6-mer frequency, TF over GST control)"
same,binding signal,ELK3,"1.19 fold enrichment (6-mer frequency, TF over GST control)"
same,binding signal,FEV,"1.05 fold enrichment (6-mer frequency, TF over GST control)"
same,binding signal,ETV5,"1.22 fold enrichment (6-mer frequency, TF over GST control)"
same,binding signal,SPIC,"1.08 fold enrichment (6-mer frequency, TF over GST control)"
same,binding signal,ELF4,"1.06 fold enrichment (6-mer frequency, TF over GST control)"
same,binding signal,ETV1,"1.2 fold enrichment (6-mer frequency, TF over GST control)"
same,binding signal,ERF,"1.03 fold enrichment (6-mer frequency, TF over GST control)"
same,binding signal,ETV3L,"1.14 fold enrichment (6-mer frequency, TF over GST control)"
same,binding signal,ETS2,"1.18 fold enrichment (6-mer frequency, TF over GST control)"
same,binding signal,ETV3,"1.24 fold enrichment (6-mer frequency, TF over GST control)"
same,binding signal,ETV6,"1.26 fold enrichment (6-mer frequency, TF over GST control)"
